# Measurements from ChEMBL document CHEMBL3433997, “St. Jude Leishmania screening dataset” (2016).
# What was measured:
# Assay type in all cases: functional
# [1] = biological target: Solute carrier family 2, facilitated glucose transporter member 1 (Homo sapiens) (UniProt P11166); experiment: ST_JUDE_LEISH: Cytotoxicity at 2uM final concentration against transgenic Leishmania Mexicana promastigotes LmGLUT1 that are glucose transport deficient and complemented with the human glucose transporter GLUT1. Activity is measured by DNA content using SYBR green in vitro
# Sequence of Solute carrier family 2, facilitated glucose transporter member 1 (Homo sapiens) (P11166 whole entry): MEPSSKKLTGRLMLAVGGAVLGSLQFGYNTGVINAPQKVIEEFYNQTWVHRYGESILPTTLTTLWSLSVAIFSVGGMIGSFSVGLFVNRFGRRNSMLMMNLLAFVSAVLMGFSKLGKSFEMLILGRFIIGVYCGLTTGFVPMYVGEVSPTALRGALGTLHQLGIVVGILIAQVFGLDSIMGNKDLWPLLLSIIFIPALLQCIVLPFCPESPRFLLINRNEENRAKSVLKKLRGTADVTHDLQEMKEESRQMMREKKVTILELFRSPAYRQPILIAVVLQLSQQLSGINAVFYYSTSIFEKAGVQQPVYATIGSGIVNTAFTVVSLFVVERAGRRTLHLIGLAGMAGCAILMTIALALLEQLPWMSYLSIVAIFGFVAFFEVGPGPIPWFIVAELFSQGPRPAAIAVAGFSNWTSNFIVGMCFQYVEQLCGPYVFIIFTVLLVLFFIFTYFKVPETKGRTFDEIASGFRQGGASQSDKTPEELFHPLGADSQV
# [2] = biological target: Hexose transporter 1 (Plasmodium falciparum) (UniProt O97467); experiment: ST_JUDE_LEISH: Cytotoxicity at 2uM final concentration against transgenic Leishmania Mexicana promastigotes LmPfHT that are glucose transport deficient and complemented with the Plasmodium falciparum hexose transporter. Activity is measured by DNA content using SYBR green in vitro
# [3] = biological target: Glucose transporter (Leishmania mexicana) (UniProt O61059); experiment: ST_JUDE_LEISH: Cytotoxicity at 2uM final concentration against transgenic Leishmania Mexicana promastigotes LmGT2 that are glucose transport deficient and complemented with the L. Mexicana glucose transporter 2. Activity is measured by DNA content using SYBR green in vitro
Compound,inhibition [1] [%],inhibition [2] [%],inhibition [3] [%]
COc1ccc2[nH]c(C)cc(=NN=Cc3ccncc3)c2c1,3.45,-0.44,4.43
O=C(C=Cc1ccc(Cl)c(Cl)c1)NCCCCCN1CCC(CCNS(=O)(=O)c2ccc(Br)cc2)CC1,2.45,1.43,2.53
Cc1ccc(NC(=O)c2ccc3ncccc3c2)cc1OC1CCN(Cc2ccsc2)CC1,3.79,3.4,2.95
Cc1cccc2nc(-c3ccc(-c4ccc(CN5CCN(c6ccncc6)CC5)cc4)cc3)[nH]c12,33.3,29.1,13.4
OCc1c(Cl)cc(Cl)cc1CNCCCNc1nc2ccccc2[nH]1,5.72,6.27,1.01
COc1cc(NC(=O)c2cc3c(C)nn(-c4cccc(C(F)(F)F)c4)c3s2)cc(OC)c1OC,0.22,1.29,2.46
N#Cc1ccc(N[C@@H](CC2CCCCC2)C(=O)Nc2ccc(-c3ccccc3)cc2)c2ccccc12,2.38,3.08,3.75
CC(C)Cc1nc(N2CCOCC2)c2nnn(Cc3ccccc3)c2n1,3.23,1.31,1.84
CN(C)CCOc1ccc(-c2cc(-c3ccncc3)c(-c3ccc(Cl)c(O)c3)o2)cc1,1.31,1.64,0.33
CCOC(=O)CN1Cc2cc(NCc3ccc4ccc5nc(C)[nH]c(=O)c5c4c3)ccc2C1=O,0.55,1.98,-0.88
O=C(NCCc1ccc(Cl)c(Cl)c1)c1ccc(CNC(=O)c2ccc(O)c(-c3ccc(Cl)c(Cl)c3)c2)cc1,0.99,1.15,1.06
O=C(Nc1ccc(Br)cc1)c1cc(Br)ccc1NS(=O)(=O)c1cc(C(F)(F)F)cc(C(F)(F)F)c1,-2.23,0.04,-0.28
